# Where “and” joins values, the source holds several entries; their conditions need not be identical. Equal entries are not always repeated. Inconclusive results are not listed. A call without a number means that no potency is given here. Values without a mark were called inactive. Calls of active or inactive are those of the source. The call rests on the fitted dose curve; in most records, active means well fitted curve in the direction sought with a large enough effect; inconclusive means small, poorly fitted or top-dose-only effect, or another doubt; inactive means no such curve, though single readings can be large; an effect the other way counts as inactive or inconclusive.
# Assays:
# [1] = target: Calcium and integrin-binding protein 1 (Homo sapiens) (UniProt Q99828); assay: Primary qHTS for Identification of Calcium Integrin Binding Protein 1 (CIB1) Competitor (AID 1508620);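 further: GST tagged CIB1 binding a fluorescein labelled alphaIIb integrin peptide tracer; top concentration of the series differs between compounds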
# Outline: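 Fluorescence polarization competition: GST-tagged CIB1 (1 uM final) preincubated with compound 15 min at room temperature, then FITC-labelled alphaIIb peptide (100 nM final) added. After 15 min at room temperature, polarization read at Ex 480/Em 540.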
# [2] = Primary qHTS for inhibitors of nuclear receptor binding SET domain protein 2 (NSD2) in an isogenic RCH-ACV NSD2 p.E1099K mutant (9B) (AID 1645876); further: nearly all actives have a fitted effect of over 70% in size; further: potency means the concentration at half of the fitted maximal effect
# [3] = target: N-terminal Xaa-Pro-Lys N-methyltransferase 1 (Homo sapiens) (UniProt Q9BV86); assay: Confirmatory qHTS for Inhibitors of N-terminal methyltransferase 1 (NTMT1): MTaseGlo Assay (AID 1645874); further: nearly all actives have a fitted effect of over 65% in size; further: potency means the concentration at half of the fitted maximal effect;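 on activity change, negative = inhibition: luminescence from SAH made as NTMT1 methylates SPKRIA peptide using SAM; series mostly up to about 100 µM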
# Outline: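 SPKRIA peptide at 1 uM was methylated by 125 nM NTMT1 using 100 uM SAM over 30 min at room temperature, following a 15 min compound preincubation. Product SAH was detected luminescently.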
# [4] = target: Papain (Carica papaya) (UniProt P00784); assay: Primary qHTS assay for inhibitors of the protease papain (AID 1645873);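 further: papain turnover of Z-FR-AMC read as the AMC fluorescence gain over 10 min; series mostly up to about 50 µM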
# Papain (Carica papaya), sequence (P00784 whole entry, looked up): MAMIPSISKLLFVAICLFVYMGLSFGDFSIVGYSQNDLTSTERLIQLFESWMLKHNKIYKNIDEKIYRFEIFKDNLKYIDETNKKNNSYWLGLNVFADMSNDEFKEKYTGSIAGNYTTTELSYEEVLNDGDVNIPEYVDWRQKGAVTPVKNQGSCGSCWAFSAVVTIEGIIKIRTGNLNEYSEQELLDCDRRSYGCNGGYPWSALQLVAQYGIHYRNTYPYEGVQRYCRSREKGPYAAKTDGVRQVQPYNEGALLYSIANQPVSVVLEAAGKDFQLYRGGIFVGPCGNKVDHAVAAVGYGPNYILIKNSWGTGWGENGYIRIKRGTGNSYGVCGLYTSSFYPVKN
# Calcium and integrin-binding protein 1 (Homo sapiens), sequence (Q99828 whole entry, looked up): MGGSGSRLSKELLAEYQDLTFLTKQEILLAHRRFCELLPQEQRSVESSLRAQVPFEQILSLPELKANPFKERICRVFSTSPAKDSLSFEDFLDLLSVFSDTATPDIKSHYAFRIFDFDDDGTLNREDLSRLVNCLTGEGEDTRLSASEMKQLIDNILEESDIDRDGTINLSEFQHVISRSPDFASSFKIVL
# N-terminal Xaa-Pro-Lys N-methyltransferase 1 (Homo sapiens), sequence (Q9BV86 whole entry, looked up): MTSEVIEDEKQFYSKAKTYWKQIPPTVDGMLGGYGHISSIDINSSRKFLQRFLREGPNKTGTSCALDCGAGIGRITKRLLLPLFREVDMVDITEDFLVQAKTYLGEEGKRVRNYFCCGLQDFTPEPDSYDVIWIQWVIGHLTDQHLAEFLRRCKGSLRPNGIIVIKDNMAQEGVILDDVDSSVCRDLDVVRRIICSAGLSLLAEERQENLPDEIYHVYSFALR
smiles,measurement,setting,value
C[C@@H]1C[C@@H](O)[C@@]23CO[C@@H](O)[C@@H]2CCC[C@@H]3[C@@]12C[C@@H](c1ccoc1)OC2=O,Potency,[1],inactive
same,Potency,[2],inactive
COc1cc2c(cc1OC)CC(=O)N(CCCNC[C@H]1Cc3cc(OC)c(OC)cc31)CC2,Potency,[1],inactive
same,Potency,[2],inactive
Cc1cnc(Nc2ccc(F)cc2Cl)nc1-c1c[nH]c(C(=O)NC(CO)c2cccc(Cl)c2)c1 (stereo not drawn),Potency,[1],inactive
same,Potency,[3],inactive
same,Potency,[2],8.33 µM (active)
O=C1NC(Cc2c[nH]c3ccccc23)C(=O)NC1Cc1c[nH]c2ccccc12 (stereo not drawn),Potency,[1],inactive
same,Potency,[2],inactive
C=C[C@@]12COC(=O)C(=C)C1[C@@H](O)[C@H](C(=C)C(=O)OC)[C@@H](OC(=O)C(=C)CO)C2 (stereo partly drawn),Potency,[1],inactive
same,Potency,[2],8.93 µM (active)
C[C@@H]1O[C@@H](O[C@H]2[C@@H]3C=CO[C@@H](O[C@@H]4O[C@H](CO)[C@@H](O)[C@H](O)[C@H]4O)[C@@H]3[C@@]3(CO)O[C@@H]23)[C@H](OC(=O)/C=C/c2ccccc2)[C@H](O)[C@H]1O,Potency,[1],inactive
same,Potency,[2],inactive
C[C@@H]1O[C@@H](O[C@H]2[C@H](O)[C@@H](O[C@@H]3O[C@H](CO)[C@@H](O)[C@H](O[C@@H]4O[C@H](CO)[C@@H](O)[C@H](O)[C@H]4O)[C@H]3O)[C@H](O[C@H]3CC[C@@]4(C)C(=CC[C@@H]5C4CC[C@@]4(C)C5C[C@@H]5OC6(CC[C@@](C)(CO[C@@H]7O[C@H](CO)[C@@H](O)[C@H](O)[C@H]7O)O6)[C@@H](C)[C@@H]54)C3)O[C@@H]2CO)[C@H](O)[C@H](O)[C@H]1OC1OC(CO)C(O)C(O)C1O (stereo partly drawn),"activity change, negative = inhibition",[1],-2.87% [at 12.4 µM]
same,outcome,[2],inactive [at 9.23 µM]
NC(=O)c1cccc(-c2cc(OC(=O)NC3CCCCC3)ccc2O)c1,Potency,[1],inactive
same,Potency,[3],inactive
Clc1cc2c(NC3CCCC3)nnc(-c3ccncc3)c2cc1Cl,Potency,[1],inactive
same,Potency,[2],inactive
CCC(C)C(=O)OC1CC(O)C23C4OCC5(C(O)CC2C1(C)C(O)O4)C3C(=O)C(O)C1(C)C(O)(c2ccoc2)CC2OC251 (stereo not drawn),Potency,[1],inactive
same,Potency,[2],0.136 µM (active)
CC[C@]1(O)CC2CN(CCc3c([nH]c4ccccc34)[C@@](C(=O)OC)(c3cc4c(cc3OC)N(C)[C@H]3[C@@](O)(C(=O)OC)[C@H](OC(C)=O)[C@]5(CC)C=CCN6CC[C@]43[C@@H]65)C2)C1 (stereo partly drawn),Potency,[1],inactive
same,outcome,[4],inactive
same,Potency,[2],57.8 nM (active) and 417 nM (active)
COc1c2c(c(C)c3c1C(=O)OC3)OC1(C)CC(O)C(C(C)(C)O)C(C)(CCC(=O)O)C1C2 (stereo not drawn),Potency,[1],inactive
same,Potency,[2],inactive
Cc1cc2c(c(=O)[nH]1)OC(C(O)CC(C)C)O2 (stereo not drawn),Potency,[1],inactive
same,Potency,[3],inactive
same,Potency,[2],inactive
CC1OC(OC2CCC3(C)C(CCC4(C)C3CC=C3C5CC(C)(C)CCC5(C(=O)OC5OC(CO)C(O)C(O)C5O)CCC34C(=O)O)C2(C)C)C(O)C(O)C1O (stereo not drawn),Potency,[1],inactive
same,Potency,[2],inactive
CCN1CCN(Cc2ccc(Nc3ncc(F)c(-c4cc(F)c5nc(C)n(C(C)C)c5c4)n3)nc2)CC1,Potency,[1],inactive
same,Potency,[3],20 µM (active)
same,Potency,[2],728 nM (active) and 468 nM (active)
C/C=C/c1ccc2oc(-c3ccc(O)c(OC)c3)c(C)c2c1,Potency,[1],inactive
same,Potency,[3],inactive
same,Potency,[2],14.5 µM (active)
CC1(C)CC[C@]2(C(=O)O[C@@H]3O[C@H](CO)[C@@H](O)[C@H](O)[C@H]3O)CC[C@]3(C)C(=CCC4[C@@]5(C)C[C@@H](O)[C@H](O)C(C)(C)C5[C@H](O)C[C@]43C)[C@@H]2[C@@H]1O (stereo partly drawn),Potency,[1],inactive
same,Potency,[2],inactive
C=C1C(O)C(O)C2(CC3C(C)=CCC4C(C)(CO)CCCC34C)OC2C1O (stereo not drawn),Potency,[1],inactive
same,Potency,[2],inactive
COC(=O)C1=CO[C@@H](O[C@@H]2O[C@H](CO)[C@@H](O)[C@H](O)[C@H]2O)[C@H]2[C@@H]1CC(OC)O[C@@H]2C (stereo partly drawn),Potency,[1],inactive
same,Potency,[2],inactive
Cc1cc(N(C)C)ccc1-c1nc2ccc(-c3nc4ccc(N5CCN(C)CC5)cc4[nH]3)cc2[nH]1,Potency,[1],inactive
same,Potency,[2],0.578 µM (active)
C/C1=C\[C@H]2OC(=O)[C@@H](C)[C@@H]2CC/C(C(=O)O)=C/CC1,Potency,[1],inactive
same,Potency,[2],inactive
CNC(=O)c1ccccc1Nc1nc(Nc2ccc3c(c2OC)CCC[C@@H](N2CCN(CCO)CC2)C3)ncc1Cl,Potency,[1],inactive
same,Potency,[2],6.61 µM (active)
COC1CC(O[C@H]2CC[C@@]3(C)C(=CC[C@]4(O)C3[C@H](OC(C)=O)[C@@H](OC(=O)c3ccccc3)[C@]3(C)[C@@H](C(C)=O)CC[C@@]34O)C2)OC(C)C1OC1CC(OC)C(OC2CC(OC)C(OC3OC(C)C(OC4OC(CO)C(O)C(O)C4O)C(OC)C3O)C(C)O2)C(C)O1 (stereo partly drawn),"activity change, negative = inhibition",[1],-4.32% [at 12.4 µM]
same,"activity change, negative = viability loss",[2],-11.2% [at 9.23 µM]
CC/C=C\CCO[C@@H]1O[C@H](CO[C@@H]2OC[C@H](O)[C@H](O)[C@H]2O)[C@@H](O)[C@H](O)[C@H]1O,Potency,[1],inactive
same,Potency,[2],inactive
COc1c2c(c(CO)c3c1C(=O)OC3)OC1(C)CCC3(O)C(C)(C)OC(=O)CCC3(C)C1C2 (stereo not drawn),Potency,[1],inactive
same,Potency,[2],inactive
C=C(C)C(=O)OC1C(OC(C)=O)/C(C=O)=C\CC/C(CO)=C/C2OC(=O)C(=C)C21 (stereo not drawn),Potency,[1],inactive
same,Potency,[2],3.17 µM (active)
O=C1NC2CCc3nc4ccccc4c(=O)n3C2=Nc2ccccc21 (stereo not drawn),Potency,[1],inactive
same,Potency,[2],inactive
COC(=O)c1cc(OC)cc(OC)c1C(=O)c1c(OC)cc2c(c1O)C1CCCC(C)(O2)O1 (stereo not drawn),Potency,[1],inactive
same,Potency,[2],inactive
CC(=O)OC1C(c2ccccc2)CCC(c2ccccc2)C1OC(C)=O (stereo not drawn),Potency,[1],inactive
same,Potency,[2],inactive
C=C1CC23CC1CCC2C12OC(=O)C(C)(CCC1O)C2C3C(=O)O (stereo not drawn),Potency,[1],inactive
same,Potency,[2],inactive
CC1=CC(=O)[C@]2(O[C@@H]3O[C@@H](C)[C@H](O)[C@@H](O)[C@H]3OC(=O)/C=C/c3ccccc3)C=CO[C@@H](O[C@@H]3O[C@H](CO)[C@@H](O)[C@H](O)[C@H]3O)[C@H]12,Potency,[1],inactive
same,Potency,[2],inactive
COc1ccc2nc(S(=O)(=O)Cc3ncc(C)c(OC)c3C)[nH]c2c1,Potency,[1],inactive
same,Potency,[2],inactive
COC(=O)[C@@H](O)[C@H]1[C@@]2(C)CC3(O)[C@@H](C(=O)[C@H]2O)[C@]24O[C@]25CC(=O)O[C@@H](c2ccoc2)[C@]5(C)CCC4[C@]13C (stereo partly drawn),Potency,[1],inactive
same,Potency,[2],inactive
O=C1NC(=O)C(c2cn(-c3ccccc3)nc2-c2ccc(F)cc2)N1 (stereo not drawn),Potency,[1],inactive
same,Potency,[2],inactive
CC1=CC(=O)[C@H]2C(C)(C)CCC[C@]2(C)[C@@]1(O)CO,Potency,[1],inactive
same,Potency,[2],inactive
COc1ccc(/C=C/C(=O)O[C@H]2[C@H](O[C@H]3[C@@H]4C=CO[C@@H](O[C@@H]5O[C@H](CO)[C@@H](O)[C@H](O)[C@H]5O)[C@@H]4[C@@]4(CO)O[C@@H]34)O[C@@H](C)[C@H](O)[C@H]2OC(C)=O)cc1,Potency,[1],inactive
same,Potency,[2],inactive
C[C@@H]1O[C@@H](O[C@H]2[C@H](O[C@H]3[C@H](O[C@H]4CC[C@@]5(C)C(CC[C@]6(C)C5CC=C5[C@@H]7CC(C)(C)C[C@@H](O)[C@]7(C)CC[C@]56C)[C@@]4(C)CO)O[C@H](C(=O)O)[C@@H](O)[C@@H]3O)OC[C@H](O)[C@@H]2O)[C@H](O)[C@H](O)[C@H]1O (stereo partly drawn),Potency,[1],inactive
same,"activity change, negative = viability loss",[2],2.23% [at 9.23 µM]
COc1cc2c(cc1O)[C@H](c1ccc(O[C@@H]3O[C@H](CO)[C@@H](O)[C@H](O)[C@H]3O)c(OC)c1)[C@@H](CO)[C@](O)(CO)C2,Potency,[1],inactive
same,Potency,[2],inactive
C/C=C(\C)C(=O)OCC1OC(OC2OC(COC(=O)/C(C)=C/C)C(OC3OC(CO)C(OC(=O)/C(C)=C/C)C(OC(=O)/C(C)=C/C)C3O)C(O)C2O)C(O)C(O)C1OC1OC(CO)C(OC(=O)/C(C)=C/C)C(OC(=O)/C(C)=C/C)C1O (stereo not drawn),Potency,[1],inactive
same,"activity change, negative = viability loss",[2],-4.2% [at 9.23 µM]
COc1ccc(N(C)c2nc(C)nc3ccccc23)cc1,Potency,[1],inactive
same,Potency,[2],0.0132 µM (active)
CC1CCC2C(C(=O)O)=COC(O[C@@H]3O[C@H](CO)[C@@H](O)[C@H](O)[C@H]3O)C12 (stereo partly drawn),Potency,[1],inactive
same,Potency,[2],inactive
C/C=C1\[C@H](O[C@@H]2O[C@H](CO)[C@@H](O)[C@H](O)[C@H]2O)OC=C(C(=O)OC)[C@H]1CC(=O)OC[C@H]1O[C@@H](OCCc2ccc(O)cc2)[C@H](O)[C@@H](O)[C@@H]1O,Potency,[1],inactive
same,Potency,[2],inactive
C[C@@H]1[C@H]2[C@H](O[C@@H]3O[C@H](CO)[C@@H](O)[C@H](O)[C@H]3O)OC=C(C(=O)O)[C@H]2C[C@@H]1O,Potency,[1],inactive
same,Potency,[2],inactive
COc1ccc(/C=C/C(=O)O[C@@H]2[C@@H](O)[C@H](C)O[C@@H](O[C@H]3[C@@H]4C=CO[C@@H](O[C@H]5O[C@@H](CO)[C@H](O)[C@@H](O)[C@@H]5O)[C@@H]4[C@@]4(CO)O[C@@H]34)[C@@H]2OC(C)=O)cc1,Potency,[1],inactive
same,Potency,[2],inactive
CC(Nc1ncnc2nc[nH]c12)c1cc2cccc(Cl)c2c(=O)n1-c1ccccc1 (stereo not drawn),Potency,[1],inactive
same,Potency,[2],0.332 µM (active)
CC1OC(OC2C(C)OC(OC3C(OC(=O)C45CCC(C)(C)CC4C4=CCC6C7(C)CCC(OC8OC(C(=O)O)C(O)C(O)C8OC8OC(CO)C(O)C(OC9OC(C)C(O)C(O)C9O)C8O)C(C)(CO)C7CCC6(C)C4(C)CC5)OC(CO)C(O)C3O)C(O)C2O)C(O)C(O)C1O (stereo not drawn),"activity change, negative = inhibition",[1],-1.29% [at 12.4 µM]
same,"activity change, negative = viability loss",[2],2.43% [at 9.23 µM]
C=C[C@H]1[C@H](O[C@@H]2O[C@H](CO)[C@@H](O)[C@H](O)[C@H]2O)OC=C(C(=O)OC)[C@H]1CC(=O)O,Potency,[1],inactive
same,Potency,[2],inactive
C=C(C(=O)O)C1CCC2(C)CCCC(C)(O)C2C1 (stereo not drawn),Potency,[1],inactive
same,Potency,[2],inactive
OC[C@H]1O[C@@H](OC[C@H]2O[C@@H](OC/C=C/c3ccccc3)[C@H](O)[C@@H](O)[C@@H]2O)[C@@H](O)[C@@H]1O,Potency,[1],inactive
same,Potency,[2],inactive

# — PubChem BioAssay (NCATS)
